# Hits are enriched below; roughly 1.6% of the tested compounds scored in any of these assays.
# KCNQ2 enhance: potentiators of rat KCNQ2 potassium channel; Potassium voltage-gated channel subfamily KQT member 2 (Rattus norvegicus), O88943; CHO-K1 KCNQ2, FluxOR thallium flux fluorescence; hits give high values; B-score at 10 µM; 310,000 compounds, 0.54% hits; AID 2239, 2010;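 active means fluorescence ratio B-score at least 3 SD of library B-scores, with initial fluorescence B-score within 3 of them, cut at about 5.3 in these data; same plate scores as AID 2156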;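 further: B-score of peak minus minimum over baseline fluorescence ratio after K+ and Tl+ stimulus; positive B-score means potentiation of KCNQ2 with more thallium influx and brighter signal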
# Target sequence (O88943 whole entry, looked up): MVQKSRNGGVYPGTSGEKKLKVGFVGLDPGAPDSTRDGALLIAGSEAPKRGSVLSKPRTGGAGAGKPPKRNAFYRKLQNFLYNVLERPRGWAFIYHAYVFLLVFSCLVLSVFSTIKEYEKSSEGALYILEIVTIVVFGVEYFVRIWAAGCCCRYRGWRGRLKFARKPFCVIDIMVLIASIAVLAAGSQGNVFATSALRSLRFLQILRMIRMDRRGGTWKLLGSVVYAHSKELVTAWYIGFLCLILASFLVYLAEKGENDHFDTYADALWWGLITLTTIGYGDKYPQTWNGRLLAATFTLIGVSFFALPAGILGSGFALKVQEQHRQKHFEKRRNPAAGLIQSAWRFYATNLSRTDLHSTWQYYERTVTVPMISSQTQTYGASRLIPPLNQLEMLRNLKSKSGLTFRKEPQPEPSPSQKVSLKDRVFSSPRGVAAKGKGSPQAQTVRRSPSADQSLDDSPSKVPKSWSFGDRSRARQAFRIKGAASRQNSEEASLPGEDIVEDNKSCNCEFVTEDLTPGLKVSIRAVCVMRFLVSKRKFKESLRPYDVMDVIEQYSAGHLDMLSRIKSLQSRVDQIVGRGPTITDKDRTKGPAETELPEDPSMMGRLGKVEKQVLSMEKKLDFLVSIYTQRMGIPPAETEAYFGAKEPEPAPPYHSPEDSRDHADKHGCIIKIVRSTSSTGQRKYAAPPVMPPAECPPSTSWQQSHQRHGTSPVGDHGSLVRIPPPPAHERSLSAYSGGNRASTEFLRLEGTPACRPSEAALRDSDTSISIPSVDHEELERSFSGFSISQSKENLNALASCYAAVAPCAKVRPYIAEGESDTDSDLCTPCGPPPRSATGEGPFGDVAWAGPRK
# KCNQ2 inh: rat KCNQ2 potassium channel inhibitors, primary screen, cell-based, CHO-K1, FluxOR thallium flux, B-score; 20 min; hits give low values; B-score at 10 µM; 310,000 compounds, 1.1% hits;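 active means fluorescence ratio B-score at most minus 3 library SDs, with starting brightness B-score within 2 library SDs, cut at about -5.5 in these data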
# Hits are given with their value; i = inactive; nt = not tested or not shown.
SMILES,KCNQ2 enhance,KCNQ2 inh
Cc1cccc(C(=O)Nc2ccc(C(=O)/C=C/c3cccnc3)cc2)c1,nt,i
O=C(NCC(=O)N(Cc1ccccc1)C(C(=O)NCC1CCCO1)c1ccccc1)c1cccs1 (stereo not drawn),i,-5.57
O=C(CCCN1C(=O)c2ccccc2C1=O)Nc1nnc(C2CC2)s1,i,i
COc1ccc(CCNC(=O)c2cc(C(=O)c3cc(Cl)ccc3O)cn(CCc3ccc(OC)cc3)c2=O)cc1,nt,i
CCOc1ccccc1NC(=O)c1cccc2ccccc12,i,-5.5
COc1ccc(C(C)=O)cc1CC(=O)Nc1ccccc1-c1ccccc1,nt,i
O=C(c1ccc2c(c1)OCO2)N(Cc1ccco1)C1(C(=O)NC2CCCCC2)CCCCC1,i,-7.3
Oc1c(Cl)cc(Cl)cc1CNc1ccccn1,nt,i
COc1ccc(/C=N/NC(=O)c2cccnc2)cc1,nt,i
COc1ccc(/C=C2\SC(=O)NC2=S)cc1OC,5.9,i
CCN(CC(=O)Nc1ccc(NC(C)=O)cc1)C(=O)c1cc(S(=O)(=O)N2CCCCCC2)ccc1OC,i,i
COc1cc(OC)cc(C(=O)NNC(=O)CN2C(=O)NC(C)(c3ccc(C)cc3)C2=O)c1 (stereo not drawn),i,i
CC(C)(C)c1ccc(C(=O)NC(=S)N2CCCC2)cc1,i,i
COC(=O)C1=C(C)N(C)C(=O)NC1c1c(OC)ccc2ccccc12 (stereo not drawn),nt,i
COc1cccc(-c2nc(CS(=O)(=O)CC(=O)NC3CCCC3)c(C)o2)c1,nt,i
CC(C#Cc1c([C@@H](C)Oc2ccccc2)nnn1Cc1ccccc1)Oc1ccccc1 (stereo partly drawn),i,-6.3
COc1ccc(CN(CC2CCC(C(=O)O)CC2)C(=S)Nc2ccc(C)c(Cl)c2)cc1 (stereo not drawn),nt,i
COc1ccc(/C=C/C(=O)N(CC(C)C)CC(C)C)cc1Br,i,-5.91
COc1ccc(-c2ccnc(SCC(=O)c3ccc(OC)c(OC)c3)n2)cc1,i,i
Cn1cc(/C=C(\NC(=O)c2ccccc2Cl)C(=O)N2CCOCC2)c2ccccc21,i,-7
CC1CCCN(S(=O)(=O)c2cc3c4c(c2)C(C)C(=O)N4CCC3)C1 (stereo not drawn),nt,i
Cc1ccc(C(=O)CCS(=O)(=O)c2ccc(Br)cc2)cc1,nt,i
Cc1ccc(S(=O)(=O)CCN2CCC(n3cccc3)CC2)cc1,nt,i
Cc1ccccc1-c1cc(C(=O)N2CCCC2)c2ccccc2n1,i,i
COCCNC(=O)C(c1ccc(Cl)cc1)N(CCOC)C(=O)CCC(=O)Nc1ccccn1 (stereo not drawn),i,i
SMILES,KCNQ2 enhance,KCNQ2 inh
Cc1ccc(C)c(C(=O)CCC(=O)NCc2ccc(Cl)cc2)c1,i,-5.95
O=C(NNC1=NCCC1)C1CC1,nt,i
COc1ccc(CNC(=O)C2CCCN(S(=O)(=O)c3ccccc3)C2)cc1 (stereo not drawn),nt,i
CSc1ccccc1NC(=O)Nc1cccc(Cl)c1C,i,i
O=C(COC(=O)CC(c1ccccc1)c1ccccc1)NCc1ccc(Cl)cc1,nt,i
CCOC(=O)C1CCN(S(=O)(=O)c2ccc(Cl)cc2)CC1,nt,i
CCOC(=O)c1cc2c(ccn2-c2ccc(F)cc2)n1CC(=O)NC(C)(C)C,i,-6.65
CCn1cc(C(=O)N[C@@H](CCSC)C(=O)NCCCOC)c(=O)c2cc3c(cc21)OCO3,i,i
Cc1cccc(C(=O)OCC(=O)NN2C(=O)NC3(CCC(C)CC3)C2=O)c1O (stereo not drawn),i,i
CC(Cc1ccccc1)C(=O)Nc1ccc(Br)cc1 (stereo not drawn),i,i
CCC1(c2ccc(F)cc2)NC(=O)N(CC(=O)NCC(=O)Nc2cccc(C)c2C)C1=O (stereo not drawn),nt,i
O=C(COc1ccc(Cc2ccccc2)cc1)c1ccc(F)cc1,6.7,i
CC(=O)Nc1ccc(S(=O)(=O)N(CC(=O)Nc2cc(C)on2)Cc2ccc(F)cc2)cc1,nt,i
CC(Oc1ccc(F)cc1)C(=O)Nc1ccccc1N1CCCCC1 (stereo not drawn),i,-7.7
COc1ccccc1-n1c(SC)nc2c(sc(=S)n2-c2ccccc2)c1=O,i,i
Nc1ccc(N=Nc2ccccc2O)c(N)c1,i,i
CCOc1ccc(S(=O)(=O)N2CCN(c3ccc(C)cc3C)CC2)cc1,i,-7
S=C(NCc1cccs1)Nc1ccccc1,i,i
CN(Cc1ccccc1)C(=S)NC(=O)c1ccc(-c2ccccc2)cc1,7.1,i
COc1ccc(CNc2nc3ccccc3n2CCN2CCCCC2)cc1,nt,i
Cc1c(-c2cc(Br)ccc2O)nc2cc3c(cc2c1C)OCO3,nt,i
COc1ccc(CCN(Cc2nc(-c3ccccc3)no2)Cc2nc(-c3ccccc3)no2)cc1OC,i,-6.2
O=C(c1ccc(COc2ccccc2Cl)o1)N1CCN(c2ccccc2)CC1,i,-6.04
Cc1occc1C(=O)NNC(=O)c1ccccc1[N+](=O)[O-],nt,i
COC(=O)N(NC(=O)C(O)(c1ccccc1)c1ccccc1)c1ccc(C)cc1,i,-5.9
SMILES,KCNQ2 enhance,KCNQ2 inh
Cn1c(NCc2c(O)ccc3ccccc23)nc2ccccc21,nt,i
Cc1ccc(S(=O)(=O)N2CCN(C(=S)NCC3CCCO3)CC2)cc1 (stereo not drawn),nt,i
Cc1ccc(C(NC(=O)NC(C)c2ccccc2)C(Cl)(Cl)Cl)cc1F (stereo not drawn),17,i
C/C(=N\NC(=O)CSc1nc(C)[nH]c1[N+](=O)[O-])c1ccc(F)cc1,i,i
Cc1ccc(-n2nc(C)c3c(C)c(CCC(=O)Nc4ccc(CN5CCCC5)cc4)c(C)nc32)cc1,i,-7.9
CC(Sc1nc2cc([N+](=O)[O-])ccc2n1-c1ccc(F)cc1)C(=O)NCc1ccc2c(c1)OCO2 (stereo not drawn),i,-7.98
CCOC1=C/C(=C/c2c(N)n3nc(-c4ccccc4)sc3nc2=O)C=CC1=O,i,-6.9
CCOc1ccc2c(c1)C(C)=CC(C)(C)N2S(=O)(=O)c1ccc(F)cc1,nt,i
COc1ccccc1NC(C)C(=O)N/N=C/c1ccccc1OCc1cccc(Br)c1 (stereo not drawn),i,-6.27
CC1CC2(CCCCC2)Nc2ccc3ccccc3c21 (stereo not drawn),nt,i
O=C(c1ccco1)N1CCCC(c2nc3c(nnn3Cc3cccc(Cl)c3)c(=O)[nH]2)C1 (stereo not drawn),i,i
COc1ccc(COCC(O)CN(Cc2ccco2)Cc2ccccc2O)cc1 (stereo not drawn),nt,i
O=C(NCc1ccc(Cl)cc1)c1noc2c1CCCC2,i,-6.5
Cc1ccc(SC[C@H](c2ccccc2)N2CCN(CCc3ccccc3)CCC2=O)cc1,i,-6.1
Cc1cc(C)n(-c2nc3ccccc3c(=O)n2OCC(=O)N(C)C)n1,i,i
O=C(Cc1ccc([N+](=O)[O-])cc1)N/N=C/c1ccc([N+](=O)[O-])o1,nt,i
COc1ccccc1-n1c(SCC(=O)NCc2ccc3c(c2)OCO3)nc2cc([N+](=O)[O-])ccc21,nt,i
COc1ccc(C=C(c2nc3ccccc3s2)c2nc3ccccc3s2)cc1O,nt,i
COc1ccc(-n2c(-c3ccc(Cl)cc3)c[n+]3c2CCc2ccccc2-3)cc1,nt,i
COC(=O)c1c(NC(=O)COC(=O)C2CCC2)sc(C)c1C,nt,i
Cc1ccc2nc(-c3cccc(Br)c3)cc(C(=O)NCC3CCCO3)c2c1 (stereo not drawn),nt,i
COc1ccc(-c2ccc(SCC(=O)c3ccccc3)nn2)cc1OC,nt,i
COc1ccc(NC(=O)c2c3c(nc4ccccc24)CCC3)cc1,nt,i

# Screening data deposited in PubChem BioAssay by Johns Hopkins Ion Channel Center.
